The values below come from PubChem BioAssay (NCATS).

Records with an inconclusive call do not appear. Values without a mark were called inactive. The source made the active and inactive calls. Calls come from the whole dose curve; as a rule, active = well fitted inhibition curve with a large enough effect; inconclusive = small, poorly fitted or top-dose-only effect; inactive = flat fitted curve, though single readings scatter.
Potency is the fitted concentration of half-maximal effect.

In this experiment the test system is TAB109. Description: qHTS profiling for inhibitors of Plasmodium falciparum proliferation (AID 504749).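 For activity, negative = inhibition: 0% = DMSO vehicle and full inhibition = artemisinin control.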 Note: nearly all actives have a fitted effect of over 60% in size. The settings on record: P. falciparum in erythrocytes, SYBR Green DNA, 72 h; series mostly up to 28.7 µM; activity, negative = inhibition: at the top concentration. In short, it runs like this:
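Quantitative HTS: compounds pinned into medium, infected erythrocytes added (0.3% parasitemia, 2.5% hematocrit), 72 h culture at 37 C under 5% CO2. Saponin/Triton lysis with SYBR Green I, overnight RT, then fluorescence read.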
Turning to `CC(=O)Oc1ccc(C)cc1`, the “activity, negative = inhibition” value was 6.02%.
As to `CC(C)(C)NC[C@H](O)COc1nsnc1N1CCOCC1`, the Potency was 5.01 µM (active).
As to `Cc1ncc(CO)c(C=O)c1O`, the “activity, negative = inhibition” value was 7.68%.
Still for that read-out and setting: to `COc1cc(C)nc(-n2nc(C)cc2OC)n1` belongs -2.85% [at 12.8 µM]; to `O=C1C(O)=C(O)C(=O)C(O)=C1O`, -3.03%.
Same read-out and setting: the value for `CCCCCCCCCCCCSCCOCCO` was -2.13%; that for `OC[C@H]1O[C@@H]2O[C@H]3[C@H](O)[C@@H](O)[C@@H](O[C@H]4[C@H](O)[C@@H](O)[C@@H](O[C@H]5[C@H](O)[C@@H](O)[C@@H](O[C@H]6[C@H](O)[C@@H](O)[C@@H](O[C@H]7[C@H](O)[C@@H](O)[C@@H](O[C@H]8[C@H](O)[C@@H](O)[C@@H](O[C@H]1[C@H](O)[C@H]2O)O[C@@H]8CO)O[C@@H]7CO)O[C@@H]6CO)O[C@@H]5CO)O[C@@H]4CO)O[C@@H]3CO` was 8.38%.
The same measure, in the same setting: to `C#C[C@]1(OC(C)=O)CC[C@H]2[C@@H]3CCC4=C/C(=N/O)CC[C@@H]4[C@H]3CC[C@@]21CC` belongs 9.57%.
For the compound `CCOC(=O)c1c(N)sc2c1CCN(Cc1ccccc1)C2`, the Potency is 4.47 µM (active).
`CCCCCCCC/C=C\CCCCCCCCN`: the “activity, negative = inhibition” value was 1.47%.
The same measure, in the same setting: to `N#CCC(=O)NN` belongs 11.5%.
Same read-out and setting: to `C#C[C@]1(O)CC[C@H]2[C@@H]3CCC4=CC(=O)CC[C@@H]4[C@H]3CC[C@@]21CC` belongs -5.91%.
As to `O=C(c1ccc(F)cc1)C1CCN(CCn2c(=S)[nH]c3ccccc3c2=O)CC1`, the Potency is 4.47 µM (active).
For `CC(=O)N[C@@H](CCC(=O)O)C(=O)O`, the “activity, negative = inhibition” value was -7.06%.
On the same count and under the same terms, the value for `CCCc1ncc(C[n+]2ccccc2C)c(N)n1` was 8.26% [at 12.8 µM]; that for `CCN(CC)CCOC(=O)C1(c2ccccc2)CCCC1` was -93.7%.
Same read-out and setting: to `Cc1cccc(C)c1NC(=O)CN1CCCCCC1` belongs -10.2%.
The same measure, in the same setting: the value for `Nc1ccc(S(=O)(=O)NCc2ccccc2)cc1` was 13.2%.
Take `CN1CCc2cccc3c2[C@H]1Cc1ccc(O)c(O)c1-3`: the Potency is 8.91 µM (active).
Still for that read-out and setting: to `CCN(CC)CCOc1ccc2c(c1)C(=O)c1cc(OCCN(CC)CC)ccc1-2` belongs 5.01 µM (active).
As for `CCc1oc2ccccc2c1C(=O)c1cc(I)c(O)c(I)c1`, the “activity, negative = inhibition” value was 3.07%.
Turning to `CCCCCN=C(N)N/N=C/c1c[nH]c2ccc(OC)cc12`, the Potency was 4.47 µM (active).
As to `O=C(O)CCNC(=O)c1ccccc1`, the “activity, negative = inhibition” value is 18.7%.
On to `CCCCC(CC)COC(=O)/C=C/c1ccc(OC)cc1` (stereo unspecified), for which the “activity, negative = inhibition” value was 5.17%.
The same measure, in the same setting: the value for `COc1cc(NS(=O)(=O)c2ccc(N)cc2)ncn1` was 9.49% [at 12.8 µM]; that for `C=C[C@@]1(C)CC(=O)[C@]2(O)[C@@]3(C)[C@@H](O)CCC(C)(C)[C@@H]3[C@H](O)[C@H](OC(C)=O)[C@@]2(C)O1` was 0.498%.
